According to PubChem BioAssay (Tox21):
Several values for one entry are separate records, joined by “and”; a condition that tells them apart may be missing. Equal entries are not always repeated. Results filed as inconclusive are left out. More than one record can exist for a structure, and the calls need not agree. Activity calls are given as the source filed them. Calls come from the whole dose curve; as a rule, active = well fitted inhibition curve with a large enough effect in the repeat runs; inconclusive = weak or mixed curves; inactive = no such curve, though single readings can be large or run the other way.

Molecular target: Cytochrome P450 2C19 (Homo sapiens) (UniProt P33261)
Sequence (P33261 whole entry, looked up): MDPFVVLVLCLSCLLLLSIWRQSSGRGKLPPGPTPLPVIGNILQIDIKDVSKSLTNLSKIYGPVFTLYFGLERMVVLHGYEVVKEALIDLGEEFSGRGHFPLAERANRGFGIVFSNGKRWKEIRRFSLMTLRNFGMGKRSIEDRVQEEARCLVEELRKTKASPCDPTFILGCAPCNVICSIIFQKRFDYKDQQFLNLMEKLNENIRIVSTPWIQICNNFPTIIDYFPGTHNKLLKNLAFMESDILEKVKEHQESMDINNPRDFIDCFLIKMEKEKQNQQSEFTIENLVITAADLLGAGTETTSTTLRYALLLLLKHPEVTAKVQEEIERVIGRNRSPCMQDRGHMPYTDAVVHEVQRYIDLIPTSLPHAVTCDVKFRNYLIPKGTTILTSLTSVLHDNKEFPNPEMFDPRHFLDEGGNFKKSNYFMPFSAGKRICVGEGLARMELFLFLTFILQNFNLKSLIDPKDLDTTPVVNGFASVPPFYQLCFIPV
Assay: Cytochrome P450 Family 2 Subfamily C Member 19 (CYP2C19) small molecule antagonists: luciferase reporter qHTS assay (AID 1671197); note: nearly all actives have a fitted effect of over 65% in size
Settings: P450-Glo CYP2C19 enzyme, luciferin luminescence, 1 h; series mostly up to 115 µM; activity change, negative = inhibition: at the top concentration
Description: National Center for Advancing Translational Sciences [NCATS]
U.S. Environmental Protection Agency [EPA]
National Institutes of Environmental Health Sciences [NIEHS]
National Toxicology Program [NTP]
U.S. Food and Drug Administration [FDA]
Cytochrome P450 (CYP) enzymes are membrane-bound hemeproteins that play a key role in metabolism of drugs and xenobiotics. Evaluation of the effect of chemicals on CYP isozymes is useful to minimize the adverse drug reactions and toxicities in drug development process. Tox21 chemicals were tested for their effect on CYP enzyme activities by using P450-Glo (TM) screening systems (Promega Corporation, Madison, WI). These systems provide a luminescent method containing proluciferin substrates and are converted to luciferin products by CYP isozymes. The luciferin products formed are detected with a luciferin detection reagent, and the amount of light produced is proportional to CYP activity. P450-Glo (TM) CYP2C19 screening system (Catalog. No. V9880) was used to detect the compounds that interfere in CYP2C19 activity. The positive control compound used for CYP2C19 assay is ketoconazole (Sigma-Aldrich, St. Louis, MO).
Tox21 Assay Protocol Summary:
Two ul of enzyme-substrate mix was dispensed into medium binding white/solid 1536-well plates (Greiner Bio-One North America Inc., Monroe, NC) using a BioRaptr Flying Reagent Dispenser (FRD, Beckman Coulter, Brea, CA). Compounds dissolved in DMSO and positive control (ketoconazole) were transferred to the assay plates at 23 nl using a Pintool station (Wako, San Diego, CA). The assay plates were incubated at room temperature for 10 min. Then 2 ul of NADPH regeneration solution was added to each well of the assay plates using an FRD and incubated at 37C for 1 h. The reaction was stopped by adding 4 ul of detection reagent using an FRD and after 20 min incubation at room temperature the luminescence signal was measured using a ViewLux plate reader (Perkin Elmer, Shelton, CT). Data were expressed as relative luminescence units.
% is set by controls: 0 for no effect and ±100 for the full control effect; potency is the fitted concentration of half-maximal effect.

Structure (SMILES)	activity change, negative = inhibition	Potency
O=[N+]([O-])c1ccc2ccc3cccc4ccc1c2c34	-6.08% (inactive)	
CCC[CH2][Sn]([CH2]CCC)([CH2]CCC)[O]C(=O)c1ccccc1		1.59 µM (active)
CC1(C)CN=C(NN=C(/C=C/c2ccc(C(F)(F)F)cc2)/C=C/c2ccc(C(F)(F)F)cc2)NC1	-29.5% (inactive)	
Clc1ccc(COC(Cn2ccnc2)c2ccc(Cl)cc2Cl)cc1 (stereo not given)		166 nM (active) and 89 nM (active) and 246 nM (active)
CN(CCCC(O)c1cccnc1)N=O (stereo not given)	-0.0121% (inactive)	
CCCCCCCCCC[N+](C)(C)CCCCCCCCCC		35.6 µM (active)
CC(C)N1C(=O)N(c2ccccc2)CSC1=NC(C)(C)C		7.1 µM (active)
Cc1ccc(OP(=O)(Oc2ccccc2)Oc2ccccc2)cc1		3.22 µM (active)
O=C1NCN(c2ccccc2)C12CCN(CC1COc3ccccc3O1)CC2 (stereo not given)		4.36 µM (active)
C[C@H]1O[C@@H](O[C@H]2[C@@H](O)C[C@H](O[C@H]3[C@@H](O)C[C@H](O[C@H]4CC[C@@]5(C)[C@H](CC[C@@H]6[C@@H]5CC[C@]5(C)[C@@H](C7=CC(=O)OC7)CC[C@]65O)C4)O[C@@H]3C)O[C@@H]2C)C[C@H](O)[C@@H]1O	5.1% [at 52.9 µM] (inactive)	
COCC(=O)N(c1c(C)cccc1C)[C@H](C)C(=O)OC		79.6 µM (active)
CC(=O)/C=C/c1ccc2c(c1)OCO2		14.2 µM (active)
Cc1cc(C)cc(OP(=O)(Oc2cc(C)cc(C)c2)Oc2cc(C)cc(C)c2)c1		9.08 µM (active)
O=C(CCl)C(Cl)Cl		56.9 µM (active)
CC[C@H](C)[C@H]1O[C@]2(C=C[C@@H]1C)C[C@@H]1C[C@@H](C/C=C(\C)[C@@H](O[C@H]3C[C@H](OC)[C@@H](O[C@H]4C[C@H](OC)[C@@H](O)[C@H](C)O4)[C@H](C)O3)[C@@H](C)/C=C/C=C3\CO[C@@H]4[C@H](O)C(C)=C[C@@H](C(=O)O1)[C@]34O)O2		21 µM (active)
O=[N+]([O-])c1ccc(Oc2ccc(C(F)(F)F)cc2[N+](=O)[O-])cc1		0.894 µM (active)
CCS(=O)(=O)c1cccnc1S(=O)(=O)NC(=O)Nc1nc(OC)cc(OC)n1		63.3 µM (active)
CCOc1cc(C(C)(C)C)ccc1C1COC(c2c(F)cccc2F)=N1 (stereo not given)		3.42 µM (active)
Brc1c(Br)c(Br)c(Oc2c(Br)c(Br)c(Br)c(Br)c2Br)c(Br)c1Br	12.5% [at 23.6 µM] (inactive)	
CC(C)Oc1cccc(NC(=O)c2ccccc2C(F)(F)F)c1		3.99 µM (active)

Structure (SMILES)	activity change, negative = inhibition	Potency
c1ccc2c(c1)[nH]c1cnccc12		31.8 µM (active)
C[C@@H]1O[C@@H](O[C@@H]2C=C3CC[C@@H]4[C@H](CC[C@]5(C)[C@@H](c6ccc(=O)oc6)CC[C@]45O)[C@@]3(C)CC2)[C@H](O)[C@H](O)[C@H]1O	73.2% [at 52.9 µM] (inactive)	
CC(C)CC(C)N (stereo not given)	9.99% (inactive)	
COc1ccc(/C(=C/C(=O)N2CCOCC2)c2ccc(Cl)cc2)cc1OC		56.4 µM (active)
CCC(C)c1cc(C(C)(C)C)cc(-n2nc3ccccc3n2)c1O (stereo not given)	-16.3% [at 52.9 µM] (inactive)	
CC(C)OC(=S)S	-14.7% (inactive)	
Oc1cc(Cl)c(Cl)c(Cl)c1	35.5% (inactive)	
O=C1c2ccccc2C(=O)C1C(=O)C(c1ccccc1)c1ccc(Cl)cc1 (stereo not given)		17.8 µM (active)
CCCCCCCCCCCCCCCC[N+](C)(C)C		79.6 µM (active) and inactive
N#CCCSCCC#N	-3.57% (inactive)	
O=C(O)C1C2CCC(O2)C1C(=O)O (stereo not given)		36 µM (active) and inactive
CC(c1ccc(O)cc1)c1ccc(O)cc1		21 µM (active) and inactive
N#Cc1ccccc1Cl	-7.22% (inactive)	
Nc1ccccc1C(=O)Oc1ccc2ccccc2c1		35.6 µM (active)
Oc1ccc(C2(c3ccc(O)cc3)c3ccccc3-c3ccccc32)cc1		25.2 µM (active)
Cc1cccc(OP(=O)(Oc2cccc(C)c2)Oc2cccc(C)c2)c1		20 µM (active)
COP(=O)(OC)SCn1c(=O)oc2cc(Cl)cnc21		25.2 µM (active)
[Cl][Sn]([c]1ccccc1)([c]1ccccc1)[c]1ccccc1		6.74 µM (active)
ClCc1ccccc1CCl	7.94% (inactive)	
N#CCCO	-17% (inactive)	
